# KB-V1 cytotox – kills drug-selected multidrug resistant KB-V1 cells | KB-V1 MDR cells viability, CellTiter-Glo, 72 h | Potency, µM (highest dose often 46.1 µM), actives largely listed as cytotoxic | 3.4% of 400,000 active | AID 1347076; note: potency is the fitted concentration of half-maximal effect; % is set by controls: 0 for no effect and ±100 for the full control effect; nearly all actives have a fitted effect of over 60% in size
#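 KB-V1, DMEM (no phenol red) + 10% FBS; cpd pin-transferred, titration series; 72 h, 37 degrees C; CellTiter-Glo, luminescence. Data normalized, curve-fit.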
# SW480 rerep – inducers of DNA re-replication in SW480 colon cancer cells; Potency, µM (series often up to 46.1 µM), for inactives: top-dose re-replication activation, usual class: activators; AID 624297; SW480 DNA re-replication, Hoechst DNA content imaging, 48 h; 1.8% of 340,000 active; note: potency is the fitted concentration of half-maximal effect; % of control where 0% means no effect; nearly all actives have a fitted effect of over 55% in size
#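 Compounds, transferred as 23 nL by pin tool, were incubated with cells for 48 hr; DNA content per nucleus was then quantified by Hoechst staining and fluorescence plate imaging.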
# MCF10A rereplic – inducers of DNA re-replication in MCF 10A breast cells. MCF 10A DNA re-replication, Hoechst nuclear intensity, 48 h. Potency, µM (series often up to 46.1 µM), without a hit: at the highest dose activity, positive = re-replication, actives largely listed as activators. 2.9% of 350,000 active; note: potency is the fitted concentration of half-maximal effect; % of control where 0% means no effect; nearly all actives have a fitted effect of over 50% in size
# KB-3-1 tox – KB-3-1 parental cell cytotoxicity; Potency, µM (doses to about 46.1 µM), most hits filed as cytotoxic; 1.4% of 400,000 active; KB-3-1 viability, CellTiter-Glo ATP luminescence, 72 h; AID 1347075; note: potency is the fitted concentration of half-maximal effect; % is set by controls: 0 for no effect and ±100 for the full control effect; nearly all actives have a fitted effect of over 60% in size
#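 72 h, 37 °C compound treatment of KB-3-1 parental cells; CellTiter-Glo added, 10 min, luminescence read. Data corrected against DMSO-only plates and normalized before curve fitting.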
# IL-1B inflam inh – inhibitors of inflammasome signaling (IL-1 beta secretion); activity change, % at 57.5 µM; AID 743279; 4.7% of 360,000 active; THP-1 LPS/ATP IL-1B secretion, AlphaLISA, 16 h; active compounds read low; in the data active = activity change below about -50%; inconclusive = mostly about -30% to -49%; note: % is set by controls: 0 for no effect and ±100 for the full control effect
#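 THP-1 cells pretreated 1 hr with compounds (up to 57.5 uM final), then stimulated with LPS (250 ng/mL final) plus ATP (1.25 mM final); secreted IL-1B measured by AlphaLISA after 16 hr, decreased signal indicating inhibition.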
# The depositor's hits bear a star; i = inactive; ? = inconclusive; nt = not tested or not shown; [ ] = another dose, or the depositor's remark. Shown are actives, neighbours in structure and some others; about 9.9% of the full set was active somewhere. Unless noted, calls come from the whole dose curve; as a rule, active = well fitted curve in the direction sought with a large enough effect; inconclusive = small, poorly fitted or top-dose-only effect, or another doubt; inactive = no such curve, though single readings can be large; an effect the other way counts as inactive or inconclusive.
SMILES,KB-V1 cytotox,SW480 rerep,MCF10A rereplic,KB-3-1 tox,IL-1B inflam inh
O=C(OCC(=O)N1CCCC1=O)c1nc(Cl)c(Cl)c(Cl)c1Cl,i,?,?,?,-95*
CC1(C)CC(=O)C(C(C2=C(O)CC(C)(C)CC2=O)c2ccc(Br)s2)C(=O)C1 (stereo not given),21µM*,?,13µM*,?,-96*
CCN(CC)C(=O)Cn1c(=O)n(Cc2ccc(C(=O)NCc3ccc(C)cc3)cc2)c(=O)c2ccccc21,i,nt,nt,i,nt
CN(C)c1nc(NC(C)(C)C)nc(SCC(=O)Nc2ccccc2)n1,8.2µM*,-3%,1%,i,-104*
CCOc1ccc(/C=C/C(=O)Oc2ccc(OC)cc2)cc1,?,15µM*,5%,i,-12
COc1ccc(CNC(=O)COC(=O)[C@H](Cc2c[nH]c3ccccc23)NC(=O)c2cccs2)cc1,i,1%,?,i,-93*
Fc1ccc(C(c2nnnn2C2CCCCC2)N2CCCC2)cc1 (stereo not given),?,-7%,2%,i,8
COC(=O)CCC(=O)Nc1cccc([N+](=O)[O-])c1,i,-17%,-11%,i,0
COc1ccc(NC(=S)N(CCN(C)C)C(C)c2ccco2)cc1Cl (stereo not given),23µM*,-15%,29%,i,-1
COc1ccc(CCn2c(=N)c(C(=O)NCC3CCCO3)cc3c(=O)n4ccccc4nc32)cc1 (stereo not given),?,10%,17%,i,-15
CCOc1ccc(NC(=O)NCCCn2c(C)nc3cc(C)c(C)cc32)cc1,23µM*,7%,4%,i,-7
COCCSc1nnc(NC(=O)Cc2ccc(OC)c(OC)c2)s1,?,23µM*,10%,?,8
OC1Cc2ccccc2C1Nc1cccc(C(F)(F)F)c1 (stereo not given),?,3%,-1%,i,-66*
COc1ccc(S(=O)(=O)N2CCN(C(=O)/C=C/c3ccco3)CC2)cc1,i,-24%,0%,i,-13
CCN(CCS(=O)(=O)c1ccc(Br)cc1)Cc1nc2ccccc2c(=O)[nH]1,i,-12%,34%,i,-52*
O=[N+]([O-])c1cc(Cl)ccc1N1CCCC1,i,3%,2%,i,0
O=C(c1sc(N2CCOCC2)nc1-c1ccccc1)N1CCCCC1,i,2%,-3%,i,-6
Cc1ccc(C(=O)CCC(=O)Nc2ccc(Cl)c(S(=O)(=O)Nc3cccc(Cl)c3)c2)cc1,16µM*,-5%,5%,i,7
COc1ccc(CCNC(=O)C(=O)NCc2ccc(C)cc2)cc1OC,21µM*,-2%,2%,i,11
O=C(CCNc1n[nH]c(=O)[nH]c1=O)N/N=C\c1cccc(OCc2ccccc2)c1,i,1%,6%,i,-10
O=C1c2ccccc2CN1Cc1ccccc1,i,16%,-3%,i,-9
CO/N=C/c1ccc(Oc2ccc(C)cc2)c([N+](=O)[O-])c1,i,-37%,-33%,i,-19
Cc1ccc(S(=O)(=O)N(C)C)cc1NC(=O)CCc1c[nH]c2ccccc12,?,0%,-43%,i,14
CCc1ccc(N/C(SCc2ccccc2C)=C(/C#N)C(=O)NCc2ccco2)cc1,i,3.7µM*,-38%[0.0737 µM],?,-11
COc1ccccc1-[n+]1c(C)cc(/C=C2\Sc3ccccc3N2C)cc1C,9.2µM*,23µM*,?,0.29µM*,-63*
SMILES,KB-V1 cytotox,SW480 rerep,MCF10A rereplic,KB-3-1 tox,IL-1B inflam inh
O=C1C(C2=NC(c3ccccn3)C3C(=O)N(c4ccc(OC(F)(F)F)cc4)C(=O)C23)=C(O)c2ccccc21 (stereo not given),i,-8%,?,4.6µM*,-5
O=C(NCCC1=CCCCC1)C1CCN(S(=O)(=O)c2ccc(Br)s2)CC1,16µM*,1%,?,i,11
COc1ccc(OC)c(S(=O)(=O)NCCCN2CCCC2=O)c1,i,-7%,3%,i,-10
O=C(CN1C(=O)CCC1=O)c1ccc(-c2ccccc2)cc1,i,-39%,-7%,i,3
Cc1ccc(NC(=O)COC(=O)c2nn(C)c(=O)c3ccccc23)cc1F,i,?,3%,i,10
CN(C(=O)c1ccc(NC(=O)Cc2ccc(NC(=O)C3CCN(C(=O)C4CCC4)CC3)cc2)cc1)C1CC1,i,-7%,20%,i,?
CC1=CC(C)(C)n2c(O)c(N=NC(N)=S)c3cc(C)cc1c32,i,16µM*,?,i,-7
Cc1c(NC(=O)C(C)OC(=O)/C=C/c2ccc3c(c2)OCO3)c(=O)n(-c2ccccc2)n1C (stereo not given),i,-6%,0%,i,-11
CCN1C(=O)[C@H]2[C@@H](c3ccc(C)cc3)N[C@]3(CCCN(Cc4cccn4C)C3=O)[C@H]2C1=O,i,nt,nt,i,-14
Cc1ccc(S(=O)(=O)N2C[C@H]3C(=O)C[C@@H](c4ccccc4F)N(S(=O)(=O)c4ccc(C)cc4)[C@H]3C[C@H]2c2ccccc2)cc1,i,nt,nt,i,-4
Cc1cnc(C(=O)Nc2nc(-c3ccccc3)cs2)cn1,23µM*,-12%,-4%,i,23
O=C(Nc1ccc(Cl)cc1)Nc1nc(-c2ccccc2)cs1,i,-8%,0.58µM*,i,-28
OC(COCc1cccs1)CN1CCN(c2cccc(C(F)(F)F)c2)CC1 (stereo not given),23µM*,-4%,19%,i,i
Cc1ccsc1CN(C)C(=O)CN1C(=O)NC2(CCCc3ccccc32)C1=O (stereo not given),i,-6%,?,i,-14
Nc1c(Br)cc2c([nH]c(=O)c3ccccc32)c1Br,i,-3%,13%,i,-4
O=C(Nc1nc2ccccc2n1Cc1ccc(Cl)cc1)c1ccco1,i,3%,?,i,-3
Cc1ccccc1NC(=O)Nc1nc(C(N)Cc2ccccc2)cs1 (stereo not given),i,nt,nt,i,-56*
COc1cccc(-c2csc(N3CCN(CC(=O)NNC(=O)c4ccc(Br)cc4)CC3)n2)c1,?,15µM*,-4%,?,-24
CCC(=O)N1CCC(C)(C(=O)NCc2ccc(F)cc2)C1 (stereo not given),i,nt,nt,i,37
O=C(/C=C/C=C/c1ccccc1)CC1(O)C(=O)N(CCc2ccccc2)c2ccccc21 (stereo not given),i,-1%,?,i,-100*
Cc1ccc2c(c1)NC(=O)[C@@]1(C)[C@@H](c3ccccc3)[C@H]3COc4ccccc4[C@@H]3N1C2=O,i,2%,-8%,i,?
COc1ccc(-c2cc(C(=O)Nc3ccn(Cc4ccc(C)cc4)n3)no2)cc1OC,i,nt,nt,i,nt
COc1ccc(C(=O)N=c2sc3c(C)ccc(OC)c3n2C)cc1,5.8µM*,11%,8%,9.2µM*,37
Nc1ccc(-c2nc(-c3ccccc3)nc3ccccc23)cc1,i,23µM*,16µM*,i,?
CC1(C(=O)Nc2ccc3c(c2)OCO3)CCN1Cc1ccccc1OC(F)F (stereo not given),i,nt,nt,i,-67*

# Compound activity deposited in PubChem by National Center for Advancing Translational Sciences (NCATS).
